Experimental findings from PMC7819943, “Rice protein-binding microarrays: a tool to detect cis-acting elements near promoter regions in rice” are described below.

Whole data set: some 68,000 sequences, median “fluorescence intensity (a.u.)” near 9,100, cut for the highest 2% near 16,000. The sample as a whole holds a higher share of the highest values than the screen did.

OsWRKY34, sequence (Q0JBA9 entry or part of it): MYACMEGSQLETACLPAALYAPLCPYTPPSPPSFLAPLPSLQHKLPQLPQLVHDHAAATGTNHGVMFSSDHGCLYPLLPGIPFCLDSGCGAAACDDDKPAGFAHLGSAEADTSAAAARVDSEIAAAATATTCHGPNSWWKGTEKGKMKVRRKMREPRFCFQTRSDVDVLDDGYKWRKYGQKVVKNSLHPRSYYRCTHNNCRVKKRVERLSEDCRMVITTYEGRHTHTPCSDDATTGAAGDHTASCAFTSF

The target in this assay is OsWRKY34 (Oryza sativa, UniProt Q0JBA9 1-250). In words: protein-binding microarray (RPBM); PBS, 2% BSA, 51.3 ng/ul salmon testes DNA, 50 uM zinc acetate, 200 nM TF, 25 C, 1 h; high values mean tight binding. The following applies: protein: recombinant; tags: N-terminal polyhistidine and DsRed monomer fusion (pET32a); label: CyDye5-dUTP incorporated in the synthesized complementary strand; 3' TTTTT single-stranded linker to array surface; dsDNA, one strand shown. An outline of the steps:
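The binding signal is fluorescence intensity per array feature (arbitrary units). Readings came from an Axon 4000B scanner after a washed, 2% BSA-blocked, double-stranded custom Agilent array had been incubated for 1 h at 25 °C with 200 nM protein and 50 µM zinc acetate. The protein was a Ni–NTA-purified transcription factor fused N-terminally to polyhistidine and DsRed, expressed in E. coli BL21-CodonPlus.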
As for “AGTACACACCATTTGACATCCTGATTATGTATAGTAATTTCGGAGTCACCTAGTGCAG”, the binding signal was 8350 fluorescence intensity (a.u.).

With “ACTTTTTATACGCAACTTTCATTGCATATATTTTACTTTTCGGAGTCACCTAGTGCAG”, the binding signal was 9540 fluorescence intensity (a.u.).

As to “ACCTTTGCTCACGATCCCAATGGCTTTAATTATGTACCACCGGAGTCACCTAGTGCAG”, the binding signal was 8830 fluorescence intensity (a.u.).

As to “TCCCGTACGCCTCTACTACCTCTTTTACCTGCGTGCCTTCCGGAGTCACCTAGTGCAG”, the binding signal was 11100 fluorescence intensity (a.u.).

As for “GGAGGAGAGCTTGGTGGTGCGCTGATCGGCGGATGCGGGGCGGAGTCACCTAGTGCAG”, the binding signal is 8490 fluorescence intensity (a.u.).

On to “TTAGTAGTATATCGTCACCAATTATTGTAGTTAGCTCCACCGGAGTCACCTAGTGCAG”, for which the binding signal was 9580 fluorescence intensity (a.u.).

Turning to “CTTTCCTGTACTATTTTACTGTCCGATTTACAACATGTGACGGAGTCACCTAGTGCAG”, the binding signal was 12900 fluorescence intensity (a.u.).

As for “GGTGCGTGTTCGGGATGGGGTTCGGGTTCAATTTCAGGTTCGGAGTCACCTAGTGCAG”, the binding signal was 16700 fluorescence intensity (a.u.).

Take “GCTCGGCGGCGCCGCGGCGGCGGTGGCGGAGGCGGGGATGCGGAGTCACCTAGTGCAG”: the binding signal was 8910 fluorescence intensity (a.u.).

For the sequence “TCTGCTTCACTGTATTTTTGTCCAACAATTCCATGACATGCGGAGTCACCTAGTGCAG”, the binding signal was 8550 fluorescence intensity (a.u.).

As to “GGGTTATTCTTTGCATGATATTTGACGTTTTTTCTCGCTGCGGAGTCACCTAGTGCAG”, the binding signal is 9920 fluorescence intensity (a.u.).

In the case of “ATCGCCGCAACCACCAACCTCTCGAGGCCGTTCGAATCCCCGGAGTCACCTAGTGCAG”, the binding signal is 12300 fluorescence intensity (a.u.).

As to “CTCTCGCCCTTCGCGCTGACCTCCTCACAGCTGCTCTCGCCGGAGTCACCTAGTGCAG”, the binding signal was 8440 fluorescence intensity (a.u.).

In the case of “TCCGCTTCTGCTATCTCTCGTCACTCTTCAGTCTTCACCTCGGAGTCACCTAGTGCAG”, the binding signal is 8050 fluorescence intensity (a.u.).

On to “CCCGGCCTTAGCATACTATTATTTTAGCACTAATCTTAACCGGAGTCACCTAGTGCAG”, for which the binding signal was 9300 fluorescence intensity (a.u.).

“GTTCCAGCCGCGTTTCCTCTCGCGGCGGCCTCGCCATTTCCGGAGTCACCTAGTGCAG”: the binding signal is 9070 fluorescence intensity (a.u.).

Turning to “GTGGTGGTGGTGGTGGTGGTGGTGGTGGTGCACGGCCATGCGGAGTCACCTAGTGCAG”, the binding signal was 16400 fluorescence intensity (a.u.).

For “TACTACACTATTAATATATGGTCCAACCTGTCATACACACCGGAGTCACCTAGTGCAG”, the binding signal is 10700 fluorescence intensity (a.u.).

Regarding “GTCGCCGCCTCCTCCTCTCCATCTCCGCTGCTATTATTGCCGGAGTCACCTAGTGCAG”, the binding signal was 12900 fluorescence intensity (a.u.).

Take “GACGGCGCCCTGCGGCTTCGGTTGCGGGGTGGGTGGTGGCCGGAGTCACCTAGTGCAG”: the binding signal is 10300 fluorescence intensity (a.u.).

Consider “ATATGTTTAAAAAAGTCAACGGCGTCAAACATTTAGGGATCGGAGTCACCTAGTGCAG”, for which the binding signal was 18600 fluorescence intensity (a.u.).

“TATTTTAATGTATGATGCCGTTGACTTTTTAACCAACGTTCGGAGTCACCTAGTGCAG”: the binding signal was 27000 fluorescence intensity (a.u.).

Turning to “GGCTTGATTTCTTCTTTTTTCTAATTTTCATATGGCTATTCGGAGTCACCTAGTGCAG”, the binding signal is 9800 fluorescence intensity (a.u.).

Take “CGCTTCGCTGACGGTTGTGTGTTGGTGGGTGCAGGGGTGCCGGAGTCACCTAGTGCAG”: the binding signal was 12700 fluorescence intensity (a.u.).

“CTACCAACCTGTTCATCATGGCCCGACTCCATTCATGTCACGGAGTCACCTAGTGCAG”: the binding signal is 10300 fluorescence intensity (a.u.).

As for “CCTCTTCTCCTTCGGTGTGTTCGTCGATGTGCTTTGCTGACGGAGTCACCTAGTGCAG”, the binding signal was 8580 fluorescence intensity (a.u.).

For “AACTCTAATTTACTGTTGGTTGGTGCAATATCAGATGGATCGGAGTCACCTAGTGCAG”, the binding signal is 8900 fluorescence intensity (a.u.).

Take “TTGTCTCCTATCTTGTGCCGTGCCTTCTTAAACCATTGCTCGGAGTCACCTAGTGCAG”: the binding signal was 8610 fluorescence intensity (a.u.).

As for “CTCATTGTTGTTGTGTTGTTGCGTTTGGTTTGGTGTGCTCCGGAGTCACCTAGTGCAG”, the binding signal was 8510 fluorescence intensity (a.u.).

As to “CGGTGTACTACTTTTATATATGCAAACCTTTATTGCCTGACGGAGTCACCTAGTGCAG”, the binding signal was 10300 fluorescence intensity (a.u.).

For the sequence “ACCGACCTACTTAATTGCCTCCTGCCAAAATGACCCTTTACGGAGTCACCTAGTGCAG”, the binding signal was 9140 fluorescence intensity (a.u.).

On to “ATTTTTTTGGGCGCGGGTTGGAGCCGGTTTGACTAAAAGGCGGAGTCACCTAGTGCAG”, for which the binding signal was 8310 fluorescence intensity (a.u.).

Consider “TTCTTGCCGGAGGAGGGGCAGGGGAGGGAGCCGGGCGGGACGGAGTCACCTAGTGCAG”, for which the binding signal was 23500 fluorescence intensity (a.u.).

For the sequence “GACGCCGTTGACTTTTTATCACATATTTGACCGTTCGTCTCGGAGTCACCTAGTGCAG”, the binding signal was 20400 fluorescence intensity (a.u.).

Consider “CACACGCTACCCCGACTCGTCGCCTTCGCCTTGCTCGTCTCGGAGTCACCTAGTGCAG”, for which the binding signal was 18000 fluorescence intensity (a.u.).

On to “CGCTCTCTTGTTGACCACCTCGCGTTGCACTGGGCCAGCCCGGAGTCACCTAGTGCAG”, for which the binding signal was 9490 fluorescence intensity (a.u.).

On to “TTGCCGTACAATCTTGATTTGGAGATCTTCCTGGCCAACACGGAGTCACCTAGTGCAG”, for which the binding signal is 9120 fluorescence intensity (a.u.).

With “TATTTTTGACTTTGGTCAAAGTCAAACTGTTTTAAGTTTGCGGAGTCACCTAGTGCAG”, the binding signal is 17900 fluorescence intensity (a.u.).

Consider “ACATGTAAACTGTGCAATTGATTTTTTTTGTCCACATTTACGGAGTCACCTAGTGCAG”, for which the binding signal is 10400 fluorescence intensity (a.u.).

As for “CTGCTGCCGCCGCCTCCTGGCCGCCGCCGCGGCGAGCGCGCGGAGTCACCTAGTGCAG”, the binding signal was 8280 fluorescence intensity (a.u.).

With “TCTGGTTCCATTTTCCACGCACAGGAGAGTGATTACTTTTCGGAGTCACCTAGTGCAG”, the binding signal is 11200 fluorescence intensity (a.u.).

As to “TTAGCACATGTTTGACCGTTCGTCTTATTCAAAATTTTTTCGGAGTCACCTAGTGCAG”, the binding signal is 12600 fluorescence intensity (a.u.).
